Records with an inconclusive call do not appear. Values without a mark were called inactive. Active and inactive are the calls of the source. The call rests on the fitted dose curve; in most records, active means well fitted inhibition curve with a large enough effect; inconclusive means small, poorly fitted or top-dose-only effect; inactive means flat fitted curve, though single readings scatter.

Experiment [1] is described as follows: qHTS profiling for inhibitors of Plasmodium falciparum proliferation (AID 504749). Further: nearly all actives have a fitted effect of over 60% in size.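 On activity, negative = inhibition: 0% = DMSO vehicle and full inhibition = artemisinin control.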 As to conditions: P. falciparum in erythrocytes, SYBR Green DNA, 72 h, at 28.7 µM (top of the series). The method, boiled down: (§1)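 SYBR Green fluorescence (ex 485 nm, em 535 nm) reports parasite DNA after 72 h compound exposure of infected red cells at 0.3% parasitemia, 2.5% hematocrit; signal normalized to 0.29 uM artemisinin and vehicle wells.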
In general terms: In qHTS, concentration-response curves come from the screen itself.

The next experiment concerns 3D7. Described as above. The note with it: P. falciparum in erythrocytes, SYBR Green DNA, 72 h; series mostly up to 28.7 µM. The method, boiled down:
as §1

The test system of the next experiment is 7G8. The experiment is described as above. As to conditions: P. falciparum in erythrocytes, SYBR Green DNA, 72 h; series mostly up to 28.7 µM. In short, it runs like this: as §1
Another experiment concerns AA1029. Described as above. The note with it: P. falciparum in erythrocytes, SYBR Green DNA, 72 h; series mostly up to 28.7 µM. In short, it runs like this: as §1
In a further experiment the test system is AS120. The experiment is described as above. As to conditions: P. falciparum in erythrocytes, SYBR Green DNA, 72 h; series mostly up to 28.7 µM. In short, it runs like this:
as §1

In a further experiment the test system is ATS189. The experiment is described as above. The note with it: P. falciparum in erythrocytes, SYBR Green DNA, 72 h; series mostly up to 28.7 µM. The method, boiled down:
as §1

Another experiment deals with ATS95. Described as above. The note with it: P. falciparum in erythrocytes, SYBR Green DNA, 72 h; series mostly up to 28.7 µM. The method, boiled down: as §1
The next experiment concerns C2A. Described as above. The note with it: P. falciparum in erythrocytes, SYBR Green DNA, 72 h; series mostly up to 28.7 µM. In short, it runs like this:
as §1

The test system of the next experiment is CP185. Described as above. The note with it: P. falciparum in erythrocytes, SYBR Green DNA, 72 h; series mostly up to 28.7 µM. In short, it runs like this: as §1
The test system of a further experiment is CP191. Described as above. As to conditions: P. falciparum in erythrocytes, SYBR Green DNA, 72 h; series mostly up to 28.7 µM. The method, boiled down:
as §1

For the next experiment, the system named is CP192. The experiment is described as above. The note with it: P. falciparum in erythrocytes, SYBR Green DNA, 72 h; series mostly up to 28.7 µM. In short, it runs like this: as §1
Potency means the concentration at half of the fitted maximal effect.

Turning to `Cc1cccc(Nc2ncccc2C(=O)O)c1C`, the results for the activity, negative = inhibition in experiment [1] (parasite line A) and in [1] (parasite line B) were 2.92% and 1.25%, respectively. Moreover, the Potency result in the experiment on 3D7, with 7G8, in the experiment on AA1029, in the experiment with AS120, with ATS189 and in the experiment on ATS95 was “inactive” throughout. In addition, the Potency result in the experiment on C2A, in the experiment on CP185, in the experiment with CP191 and in the experiment with CP192 was “inactive” throughout.
As for `Oc1cc(O)cc(O)c1`, the activity, negative = inhibition in experiment [1] (parasite line A) is 0.686%; in experiment [1] (parasite line B) it was -2.93%. Besides, the Potency result with 3D7, in the experiment on 7G8, in the experiment on AA1029, with AS120, with ATS189 and in the experiment with ATS95 was “inactive” throughout. The Potency entry with C2A, in the experiment on CP185, in the experiment on CP191 and in the experiment with CP192 was “inactive” throughout.
With `O=C(O)[C@H]1CN(C/C=C/P(=O)(O)O)CCN1`, the activity, negative = inhibition in [1] (parasite line A) is 5.03%; in experiment [1] (parasite line B), 6.62%. Further, the Potency result in the experiment on 3D7, in the experiment with 7G8, in the experiment on AA1029, in the experiment on AS120, in the experiment on ATS189 and in the experiment on ATS95 was “inactive” in each case. Besides, the Potency entry in the experiment with C2A, in the experiment with CP185, in the experiment with CP191 and in the experiment on CP192 was “inactive” each time.
As for `OCC(O)CO`, the activity, negative = inhibition in experiment [1] (parasite line A) is 7.74%; in experiment [1] (parasite line B), 7.55%. Further, the Potency result with 3D7, in the experiment with 7G8, in the experiment on AA1029, with AS120, in the experiment on ATS189 and in the experiment on ATS95 was “inactive” each time. For the same compound, the Potency entry in the experiment on C2A, with CP185, in the experiment on CP191 and in the experiment with CP192 was “inactive” in each case.
Consider `ClC(Cl)Cl`, for which the figures for the activity, negative = inhibition in [1] (parasite line A) and in [1] (parasite line B) were 5.74% and 10.9%, respectively. Further, the Potency entry with 3D7, in the experiment with 7G8, in the experiment on AA1029, with AS120, in the experiment with ATS189 and in the experiment with ATS95 was “inactive” in each case. Moreover, the Potency result with C2A, with CP185, with CP191 and with CP192 was “inactive” each time.
Turning to `O=C(O)c1ccc(NC(=O)[C@H](Cc2ccc(O)cc2)NC(=O)c2ccccc2)cc1`, the results for the activity, negative = inhibition in experiment [1] (parasite line A) and in [1] (parasite line B) were 3.76% and 5.17%, respectively. The Potency result in the experiment with 3D7, in the experiment with 7G8, with AA1029, in the experiment on AS120, in the experiment with ATS189 and in the experiment with ATS95 was “inactive” throughout. In addition, the Potency entry in the experiment on C2A, with CP185, with CP191 and in the experiment with CP192 was “inactive” each time.
In the case of `C(=C\c1ccncc1)/c1ccccc1`, the activity, negative = inhibition was -2.95% in experiment [1] (parasite line A) and -9.52% in experiment [1] (parasite line B). The Potency result in the experiment on 3D7, with AA1029, in the experiment with AS120, in the experiment on ATS189, with ATS95 and with C2A was “inactive” in each case. Moreover, the Potency entry in the experiment on CP185, with CP191 and in the experiment on CP192 was “inactive” each time. Also, the Potency with 7G8 was 12.6 µM (active).
Take `Cc1ccc(C(C)(C)c2ccc(C)cc2)cc1`: the activity, negative = inhibition in experiment [1] (parasite line A) was 2.11%; in [1] (parasite line B) it was -1.44%. The Potency entry in the experiment with 3D7, in the experiment with 7G8, in the experiment with AA1029, in the experiment with AS120, in the experiment on ATS189 and in the experiment on ATS95 was “inactive” each time. Further, the Potency result in the experiment on C2A, with CP185, with CP191 and in the experiment with CP192 was “inactive” in each case.
Consider `CC1CC(OC(=O)C(O)c2ccccc2)CC(C)(C)C1` (centres undefined), for which the values for the activity, negative = inhibition in experiment [1] (parasite line A) and in [1] (parasite line B) were -16% and -1.53%, respectively. The Potency entry in the experiment on 3D7, with 7G8, in the experiment on AA1029, in the experiment on AS120, with ATS189 and with ATS95 was “inactive” in each case. Further, the Potency result in the experiment on C2A, with CP185 and with CP191 was “inactive” in each case.
In the case of `COc1ccc(C(=O)c2ccc(C)cc2)c(O)c1`, the activity, negative = inhibition in [1] (parasite line A) was 16.1%; in experiment [1] (parasite line B), 14.8%. In addition, the Potency result in the experiment on 3D7, in the experiment with 7G8, with AA1029, in the experiment with AS120, in the experiment on ATS189 and with ATS95 was “inactive” throughout. For the same compound, the Potency entry with C2A, in the experiment on CP185, with CP191 and in the experiment with CP192 was “inactive” each time.
As for `COc1ccc(-c2noc(CC(=O)O)c2-c2ccc(OC)cc2)cc1`, the activity, negative = inhibition in [1] (parasite line A) is 5.47%; in [1] (parasite line B), 9.58%. Further, the Potency result in the experiment with 3D7, with 7G8, with AA1029, with AS120, in the experiment with ATS189 and in the experiment on ATS95 was “inactive” each time. Moreover, the Potency result in the experiment on C2A, in the experiment on CP185, with CP191 and with CP192 was “inactive” each time.
For the compound `C[C@]12CC[C@@H]3c4ccc(OC(=O)c5ccccc5)cc4CC[C@H]3[C@@H]1CC[C@@H]2O`, the activity, negative = inhibition in [1] (parasite line A) was -13.9%; in experiment [1] (parasite line B) it was 5.42%. Moreover, the Potency is 6.31 µM (active) in the experiment on 3D7 and 11.2 µM (active) in the experiment on 7G8. In addition, the Potency result in the experiment on AA1029, in the experiment on AS120, with ATS189, in the experiment with ATS95, in the experiment with C2A and in the experiment with CP185 was “inactive” throughout. Further, the Potency entry with CP191 and in the experiment with CP192 was “inactive” each time.
On to `CC(C)(COP(=O)(O)OP(=O)(O)OC[C@H]1O[C@@H](n2cnc3c(N)ncnc32)[C@H](O)[C@@H]1OP(=O)(O)O)C(O)C(=O)NCCC(=O)NCCS` (some centres undefined), for which the activity, negative = inhibition in experiment [1] (parasite line A) was 7.03%; in [1] (parasite line B), 2.39%. Also, the Potency result in the experiment on 3D7, in the experiment on 7G8, in the experiment with AA1029, with AS120, in the experiment on ATS189 and in the experiment with ATS95 was “inactive” in each case. Moreover, the Potency entry with C2A, in the experiment on CP185, in the experiment on CP191 and in the experiment on CP192 was “inactive” each time.
On to `O[C@@H]([C@H](O)[C@H](O)CBr)[C@H](O)CBr`, for which the activity, negative = inhibition in experiment [1] (parasite line A) is -11.7%; in [1] (parasite line B) it was 1.51%. The Potency entry in the experiment on 3D7, in the experiment with 7G8, in the experiment on AA1029, with AS120, with ATS189 and in the experiment with ATS95 was “inactive” in each case. Also, the Potency entry with C2A, with CP185, in the experiment on CP191 and in the experiment with CP192 was “inactive” throughout.
Consider `O=C1[O][Bi][O]c2ccccc21`, for which the figures for the activity, negative = inhibition in [1] (parasite line A) and in experiment [1] (parasite line B) were 7.71% and 1.44%, respectively. The Potency result in the experiment with 3D7, in the experiment on 7G8, in the experiment with AA1029, in the experiment with AS120, in the experiment on ATS189 and in the experiment with ATS95 was “inactive” throughout. In addition, the Potency result in the experiment with C2A, in the experiment on CP185, in the experiment with CP191 and in the experiment on CP192 was “inactive” each time.
